# Screening results (PubChem)
# Only some compounds are listed: those with a hit (about 1.1% of all), similar ones and a draw of the others.
# NCOA2 inhibitor = human SRC2 (NCOA2) inhibition; Q15596; HEK293 GAL4-SRC2 luciferase reporter, luminescence; inhibition, % at 9 µM; 370,000 tested, 0.17% active; AID 651957;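 active means inhibition above the mean inhibition of all tested compounds plus 3 SD, set per campaign, cut at about 52% in these data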
# NR5A2 inv ag = NR5A2 inverse agonism in reporter assay; AID 602396; 360,000 tested, 0.13% active; HEK293T StAR-luciferase reporter, LRH-1 transfected, 24 h; inhibition, % at 3.6 µM; O00482;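 active means inhibition above the mean inhibition of all tested compounds plus 3 SD, cut at about 73% in these data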
# GalR3 antagonist = antagonists of human GalR3; O60755; HEK293 GalR3-CNG cAMP membrane potential fluorescence; galR3 body fused to GalR1 C-terminus; inhibition, % at 3 µM; 360,000 tested, 0.44% active;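 active means inhibition above the screen-wide average plus 3 SD, cut at about 13% in these data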;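 further: forskolin and galanin both at EC90 stimulate the cells; cAMP rise reported by CNG channel membrane potential dye signal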
# SRC1 inh = human NCOA1 inhibition; HEK293 GAL4-SRC1 luciferase reporter, luminescence; inhibition, % at 3.6 µM; 360,000 tested, 0.12% active;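 active means inhibition above the campaign mean plus 3 SD, with each screening campaign given its own cutoff, cut at about 60% in these data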
# NR2F2 inh = NR2F2 (human) inhibition, primary screen; P24468; inhibition, % at 8.6 µM; 370,000 tested, 0.7% active; HEK293T NGFI-A luciferase reporter, luminescence;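 active means inhibition above a per-plate cutoff, mean inhibition of test wells between control levels plus 3 SD, cut at about 38% in these data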;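 further: cells cotransfected with COUP-TFII expression vector driving the NGFI-A reporter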
# SRC3 inh = human NCOA3 inhibition; inhibition, % at 3.6 µM; 360,000 tested, 0.17% active; AID 588352; HEK293 GAL4-SRC3 luciferase reporter, luminescence;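 active means inhibition above a per-campaign cutoff, the mean of all compounds plus 3 SD, cut at about 60% in these data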;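 further: higher means less SRC3-driven luciferase light from the GAL4 reporter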
# VP16 Luc counter = counter-screen for COUP-TFII antagonists: inhibitors of VP16 | 2,500 tested, 25% active | shares compounds with NR2F2 inh | inhibition, % at 8.5 µM | AID 687007 | HEK293 Gal4-VP16 luciferase reporter, luminescence; in the data active means inhibition above about 13%
# COUP-TFII conf = confirmation of human COUP-TFII (NR2F2) inhibitors; shares compounds with NR2F2 inh; HEK293 NGFI-A luciferase reporter, luminescence; inhibition, % at 8.5 µM; 2,500 tested, 45% active; AID 687008;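 active means mean inhibition over three repeats above a set limit taken from the earlier primary screen, cut at about 38% in these data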
# Hits are given with their value; – = inactive; · = no result shown.
SMILES,NCOA2 inhibitor,NR5A2 inv ag,GalR3 antagonist,SRC1 inh,NR2F2 inh,SRC3 inh,VP16 Luc counter,COUP-TFII conf
O=C(Nc1ccc2ccccc2c1)C1CC2CCC1C2 (stereo unspecified),·,·,·,·,–,·,·,·
Cc1nn(-c2ccccc2)c(Cl)c1C(=O)NC1CCCCC1,–,–,–,–,–,–,·,·
COc1ccc(NC(=O)CCCOc2ccc(C)cc2)cc1S(=O)(=O)N1CCCCC1,–,–,–,–,–,–,·,·
CCN=C1NC(c2ccc(Cl)cc2)C(C(=O)OC)=C(C)N1Cc1cccc(C(F)(F)F)c1 (stereo unspecified),–,·,–,·,–,·,·,·
c1ccc2c(c1)CCN(c1ncnc3c1[nH]c1ccccc13)C2,–,–,–,–,71,–,–,76
O=C1N(c2ccccc2)CC2C(c3ccccc3)C(c3ccccc3)N3CCCC123 (stereo unspecified),–,·,·,·,–,·,·,·
COCCN1Cc2cc(C(=O)OC)c3c(c2C1=O)c1cc(OC)ccc1n3C(=O)c1ccccc1,–,·,–,·,–,·,·,·
COC(=O)c1cc(N/C(N)=N/c2nc(C)cc(C)n2)cc(C(=O)OC)c1,–,–,–,–,42,–,–,–
Nc1c(Cl)ncnc1NCCc1ccc(O)cc1,–,–,–,–,47,–,–,–
COc1cccc(/C=C2\CC3(OC(=O)c4cccc(F)c4)CCCN2C3)c1 (stereo unspecified),–,·,·,·,–,·,·,·
CCN(C(=O)C1CCN(c2nc(-c3ccc(OC)cc3)no2)CC1)c1ccc(OC)cc1,–,–,·,–,52.4,–,–,–
COc1ccc(S(=O)(=O)NCc2ccc(C(=O)N3CCN(Cc4ccccc4)CC3)cc2)cc1,–,–,–,–,–,–,·,·
COc1cccc(CNc2nc(NCC3CC3)nc3ccsc23)c1,–,–,–,–,43,–,–,–
Cc1c(C(=O)NCc2ccc(Cl)c(Cl)c2)sc(=O)n1Cc1ccc(C(=O)N(C)C)cc1,–,–,–,–,50,–,–,–
CC1=C[C@]2(C[N+](Cc3ccccc3)=C(N)N2)n2c(=O)n(-c3ccccc3)c(=O)n2C1,–,·,·,·,–,·,·,·
Cc1nn(-c2ccccc2)c(C)c1C(=O)OC(C)C(=O)NC1CCCCC1 (stereo unspecified),–,–,–,–,59,–,–,–
COC(=O)[C@H](CC(C)C)N1Cc2nnn(Cc3ccc(C)cc3)c2-c2cc(F)ccc2S1(=O)=O,–,·,·,·,–,·,·,·
NCCN1C(=O)S/C(=C\c2ccc3c(c2)OCO3)C1=O,69,–,–,–,76,–,27,–
Nc1ccc(C(=O)N/N=C/c2sc(N3CCOCC3)nc2-c2ccccc2)cc1,–,–,–,–,–,–,·,·
O=C1N(c2ccccc2)C[C@@H]2C[C@@H](c3cc4ccccc4o3)N3CCC[C@@]123,54,95,–,90,80,88,–,74
Nc1nc(NCc2ccco2)nc(N2CCCCCC2)c1[N+](=O)[O-],–,–,–,–,47.7,–,–,–
CCCC1CCC2(CC1)CCC2OC(=S)Nc1cccc(Cl)c1 (stereo unspecified),·,·,·,·,–,·,·,·
COC(=O)[C@]12C[C@H](CC(=O)NCCCCc3ccccc3)C(=O)N(Cc3ccco3)C1=C[C@H](C(C)(C)C)O[C@@H]2C,–,·,·,·,–,·,·,·
C=CCN1C(=O)[C@@H](CC(=O)NCc2cccc3ccccc23)[C@]2(C(=O)OCC)CCCCC/C=C/12,–,·,·,·,–,·,·,·
C=CCC(Nc1ccccc1)C12C=CC(O1)C(C(=O)OC)=C2C(=O)OC (stereo unspecified),–,–,–,–,–,–,·,·
SMILES,NCOA2 inhibitor,NR5A2 inv ag,GalR3 antagonist,SRC1 inh,NR2F2 inh,SRC3 inh,VP16 Luc counter,COUP-TFII conf
CCCOc1ncnc2c1[nH]c1ccccc12,–,–,–,–,40,–,–,–
O=C(NC1CCCc2c1cnn2-c1ccc(F)cc1F)c1ccccn1 (stereo unspecified),–,–,–,–,–,–,·,·
COc1ccc(CCNC(=O)Nc2ccc3c(c2)[C@]2(CC(=O)N(CC(C)C)C2c2ccccc2)C(=O)N3C)cc1OC (stereo partly specified),–,·,·,·,–,·,·,·
COc1ccc(-c2noc(CCCC(=O)O)n2)cc1,76.5,–,–,–,82.8,–,81.3,80.0
COc1cccc(CNc2nc3cc(-c4ccc(C)cc4)sc3c(=O)n2C)c1OC,–,–,–,–,–,–,·,·
O=C(Nc1ccccc1)Nc1cc(OCC(F)(F)F)cc(OCC(F)(F)F)c1,–,–,–,–,67.2,66.9,–,–
O=C1C=CC2C3C(=O)N(c4ccccc4)C(=O)C3C1N2Cc1ccccc1 (stereo unspecified),75,–,–,–,60,–,17,–
CC(=O)c1ccc(OCCCC(=O)Nc2ccc(C)c(S(=O)(=O)N3CCCCC3)c2)cc1,–,–,–,–,61,–,–,40
CCOc1cc(C(=S)N2CCOCC2)ccc1OS(=O)(=O)c1ccc(NC(C)=O)cc1,–,–,–,–,47.8,–,–,–
Cc1ccc(NC(=O)c2cc(S(=O)(=O)N3CCOCC3)cs2)cc1,–,–,–,–,–,–,·,·
COc1ccc(S(=O)(=O)N2CCN(CCO)CC2)cc1-c1nnc2c3ccccc3c(C)nn12,–,–,–,–,–,–,·,·
CCOC(=O)c1c(C)[nH]c(C(=O)COC(=O)CNC(=O)c2ccccc2Cl)c1C,–,–,–,–,–,–,·,·
CSc1ccccc1CNc1nc(NCC2CC2)nc2ccsc12,–,–,–,–,53,–,–,–
O=C(Nc1ccc(S(=O)(=O)N2CCOCC2)cc1)c1ccc(S(=O)(=O)N2CCOCC2)cc1,–,–,–,–,–,–,·,·
Cc1ccccc1Cn1cc(COC(=O)NCC(C)C)nn1,–,·,·,·,–,·,·,·
COc1ccc(Br)cc1C(C[N+](=O)[O-])c1c(N)n(C)c(=O)n(C)c1=O (stereo unspecified),–,–,–,–,40.7,–,–,–
Cc1ccc(-c2nc3cc(N)ccc3o2)cc1Br,–,–,–,–,–,–,·,·
CCC(=O)Nc1cccc(NC(=O)c2ccccc2Br)c1,–,–,–,–,–,–,·,·
COc1ccccc1N1CCN(Cc2cc(Br)c(O)c3ncccc23)CC1,–,73,·,–,47,–,–,–
COc1cccc(-c2cnc3c(NC=O)cc(-c4cc(OC)c(OC)c(OC)c4)cn23)c1,–,–,–,–,–,–,·,·
COC(=O)C1=C(C(=O)OC)[C@@]2([C@H](Cc3ccc(C)cc3)Nc3ccccc3)C=C[C@@H]1O2,·,·,·,·,48.8,·,–,–
Cc1cc(O)c(Sc2ncn[nH]2)cc1NS(=O)(=O)c1ccc(Cl)cc1,–,–,–,–,–,–,·,·
Cc1ccc(-c2onc(C)c2C)cc1S(=O)(=O)N1CCOc2ccccc21,–,–,–,–,59,–,–,–
Cc1ccc(S(=O)(=O)NCc2ccc(C(=O)N3CCN(c4ccc([N+](=O)[O-])cc4)CC3)cc2)cc1,–,–,–,–,55,–,–,66
CCOc1ccc(C(=O)CCC(=O)Nc2ccc(C)c(S(=O)(=O)N3CCCCC3)c2)cc1,–,–,–,–,–,–,·,·
COCc1cn(-c2ccc3c(c2)[C@@]2(CC(=O)N(C)C2c2ccccc2)C(=O)N3CC(C)C)nn1 (stereo partly specified),–,·,·,·,–,·,·,·
